Each structure is given as a SMILES string.

Our source for the inhibition values is ChEMBL document CHEMBL1961873, “Compounds: GSK PKIS; Assays: Nanosyn kinase panel” (2012).

Assay [1] addresses Tyrosine-protein kinase CSK (Homo sapiens) (UniProt P41240). To be noted: at 1 µM.
Assay [2] addresses T1, Discoidin domain-containing receptor 2 (Homo sapiens) (UniProt Q16832).
T1 sequence (whole entry): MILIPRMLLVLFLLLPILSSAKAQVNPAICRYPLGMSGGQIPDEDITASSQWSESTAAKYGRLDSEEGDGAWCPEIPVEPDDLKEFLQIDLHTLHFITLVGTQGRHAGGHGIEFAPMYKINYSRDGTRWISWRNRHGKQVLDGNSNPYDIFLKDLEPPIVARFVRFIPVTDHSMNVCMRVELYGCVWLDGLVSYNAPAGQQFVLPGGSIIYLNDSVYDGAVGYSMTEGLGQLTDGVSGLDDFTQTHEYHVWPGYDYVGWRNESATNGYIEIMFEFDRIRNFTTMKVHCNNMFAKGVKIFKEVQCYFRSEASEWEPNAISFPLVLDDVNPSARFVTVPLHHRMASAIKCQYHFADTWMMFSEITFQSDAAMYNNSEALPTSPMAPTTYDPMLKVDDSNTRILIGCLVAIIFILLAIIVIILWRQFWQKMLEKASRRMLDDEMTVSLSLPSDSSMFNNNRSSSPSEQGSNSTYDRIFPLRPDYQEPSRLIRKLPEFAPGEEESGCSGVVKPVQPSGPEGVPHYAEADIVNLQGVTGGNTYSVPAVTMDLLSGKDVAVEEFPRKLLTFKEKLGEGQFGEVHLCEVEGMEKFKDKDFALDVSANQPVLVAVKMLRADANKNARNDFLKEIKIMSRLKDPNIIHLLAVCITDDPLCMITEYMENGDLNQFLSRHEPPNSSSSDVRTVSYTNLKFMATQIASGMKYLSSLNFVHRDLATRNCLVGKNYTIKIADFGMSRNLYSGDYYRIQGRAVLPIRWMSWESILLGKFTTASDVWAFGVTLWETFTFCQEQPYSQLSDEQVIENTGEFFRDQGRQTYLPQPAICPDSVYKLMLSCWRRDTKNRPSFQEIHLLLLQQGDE
To be noted: at 0.1 µM.

The target in assay [3] is T1, Discoidin domain-containing receptor 2 (Homo sapiens). The settings on record: at 1 µM.
The target of assay [4] is Epidermal growth factor receptor (Homo sapiens) (UniProt P00533). The settings on record: at 0.1 µM.
Assay [5] has the same target. The settings on record: at 1 µM.
Assay [6] concerns Epidermal growth factor receptor (Homo sapiens), P00533 [L858R]. To be noted: at 0.1 µM.
Assay [7] has the same test system. The settings on record: at 1 µM.
Assay [8] has as its system Epidermal growth factor receptor (Homo sapiens), P00533 [L861Q]. To be noted: at 0.1 µM.
For assay [9] the test system is unchanged. To be noted: at 1 µM.
The test system of assay [10] is Epidermal growth factor receptor (Homo sapiens), P00533 [T790M]. The settings on record: at 0.1 µM.
Chain of Epidermal growth factor receptor (Homo sapiens), P00533 [T790M] (P00533 whole entry T790M): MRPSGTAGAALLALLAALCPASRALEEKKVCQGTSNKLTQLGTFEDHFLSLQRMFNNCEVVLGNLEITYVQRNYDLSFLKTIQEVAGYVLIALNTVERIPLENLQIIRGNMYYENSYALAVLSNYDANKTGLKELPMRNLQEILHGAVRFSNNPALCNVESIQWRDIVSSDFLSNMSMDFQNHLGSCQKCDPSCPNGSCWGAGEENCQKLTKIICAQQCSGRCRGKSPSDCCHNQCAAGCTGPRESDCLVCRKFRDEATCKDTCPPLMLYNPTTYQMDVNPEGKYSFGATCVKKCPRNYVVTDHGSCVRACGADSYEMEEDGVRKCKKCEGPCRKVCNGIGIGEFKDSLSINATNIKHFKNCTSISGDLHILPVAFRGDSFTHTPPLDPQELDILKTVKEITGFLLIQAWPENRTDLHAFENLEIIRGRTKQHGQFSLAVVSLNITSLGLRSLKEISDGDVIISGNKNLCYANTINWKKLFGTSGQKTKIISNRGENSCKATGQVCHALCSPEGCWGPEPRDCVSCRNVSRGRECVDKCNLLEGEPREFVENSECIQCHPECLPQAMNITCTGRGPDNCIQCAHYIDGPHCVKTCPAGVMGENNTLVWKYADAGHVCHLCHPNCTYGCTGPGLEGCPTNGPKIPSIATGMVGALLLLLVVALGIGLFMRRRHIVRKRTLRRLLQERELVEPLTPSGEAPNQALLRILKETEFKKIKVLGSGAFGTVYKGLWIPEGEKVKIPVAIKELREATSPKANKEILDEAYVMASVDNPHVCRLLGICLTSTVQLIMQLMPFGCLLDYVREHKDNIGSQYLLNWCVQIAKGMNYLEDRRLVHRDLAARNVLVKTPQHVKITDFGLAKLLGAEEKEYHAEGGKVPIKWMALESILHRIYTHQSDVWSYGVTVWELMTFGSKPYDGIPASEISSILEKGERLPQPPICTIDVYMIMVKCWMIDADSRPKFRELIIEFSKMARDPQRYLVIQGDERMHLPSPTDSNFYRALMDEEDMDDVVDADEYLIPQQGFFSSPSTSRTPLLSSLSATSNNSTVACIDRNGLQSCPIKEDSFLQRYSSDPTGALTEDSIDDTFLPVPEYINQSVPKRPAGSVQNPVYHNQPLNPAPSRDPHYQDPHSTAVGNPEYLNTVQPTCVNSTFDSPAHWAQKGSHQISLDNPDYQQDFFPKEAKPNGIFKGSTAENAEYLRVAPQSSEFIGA

Chain of Epidermal growth factor receptor (Homo sapiens), P00533 [L858R] (P00533 whole entry L858R): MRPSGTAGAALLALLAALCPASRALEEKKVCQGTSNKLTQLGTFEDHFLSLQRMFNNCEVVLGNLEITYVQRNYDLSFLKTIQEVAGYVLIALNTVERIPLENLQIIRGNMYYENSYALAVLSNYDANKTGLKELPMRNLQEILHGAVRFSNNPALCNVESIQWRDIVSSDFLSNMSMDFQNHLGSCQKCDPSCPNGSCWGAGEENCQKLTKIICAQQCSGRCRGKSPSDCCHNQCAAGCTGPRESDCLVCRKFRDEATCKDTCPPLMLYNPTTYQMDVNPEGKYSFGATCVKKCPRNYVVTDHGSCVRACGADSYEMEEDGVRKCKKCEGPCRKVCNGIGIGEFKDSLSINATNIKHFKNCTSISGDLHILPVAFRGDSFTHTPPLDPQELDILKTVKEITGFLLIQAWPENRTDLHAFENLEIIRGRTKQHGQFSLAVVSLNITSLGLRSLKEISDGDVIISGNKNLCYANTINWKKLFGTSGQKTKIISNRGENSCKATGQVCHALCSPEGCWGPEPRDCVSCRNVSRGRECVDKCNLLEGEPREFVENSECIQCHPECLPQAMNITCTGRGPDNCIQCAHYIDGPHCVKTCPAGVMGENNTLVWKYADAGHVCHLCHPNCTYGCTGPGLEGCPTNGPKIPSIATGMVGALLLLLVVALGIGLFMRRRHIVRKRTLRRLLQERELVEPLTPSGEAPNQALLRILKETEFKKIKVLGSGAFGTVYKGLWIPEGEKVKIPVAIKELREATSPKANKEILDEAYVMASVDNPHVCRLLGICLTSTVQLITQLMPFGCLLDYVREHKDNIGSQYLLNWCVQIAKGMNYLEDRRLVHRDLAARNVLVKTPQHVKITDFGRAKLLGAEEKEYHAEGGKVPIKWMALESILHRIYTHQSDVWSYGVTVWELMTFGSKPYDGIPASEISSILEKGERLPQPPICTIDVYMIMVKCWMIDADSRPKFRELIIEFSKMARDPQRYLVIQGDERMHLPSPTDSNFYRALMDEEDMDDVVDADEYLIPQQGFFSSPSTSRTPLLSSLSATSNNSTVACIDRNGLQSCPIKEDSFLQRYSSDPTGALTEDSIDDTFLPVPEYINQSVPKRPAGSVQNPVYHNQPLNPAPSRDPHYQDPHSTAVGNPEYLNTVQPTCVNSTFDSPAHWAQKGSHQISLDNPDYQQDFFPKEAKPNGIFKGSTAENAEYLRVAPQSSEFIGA
Chain of Epidermal growth factor receptor (Homo sapiens), P00533 [L861Q] (P00533 whole entry L861Q): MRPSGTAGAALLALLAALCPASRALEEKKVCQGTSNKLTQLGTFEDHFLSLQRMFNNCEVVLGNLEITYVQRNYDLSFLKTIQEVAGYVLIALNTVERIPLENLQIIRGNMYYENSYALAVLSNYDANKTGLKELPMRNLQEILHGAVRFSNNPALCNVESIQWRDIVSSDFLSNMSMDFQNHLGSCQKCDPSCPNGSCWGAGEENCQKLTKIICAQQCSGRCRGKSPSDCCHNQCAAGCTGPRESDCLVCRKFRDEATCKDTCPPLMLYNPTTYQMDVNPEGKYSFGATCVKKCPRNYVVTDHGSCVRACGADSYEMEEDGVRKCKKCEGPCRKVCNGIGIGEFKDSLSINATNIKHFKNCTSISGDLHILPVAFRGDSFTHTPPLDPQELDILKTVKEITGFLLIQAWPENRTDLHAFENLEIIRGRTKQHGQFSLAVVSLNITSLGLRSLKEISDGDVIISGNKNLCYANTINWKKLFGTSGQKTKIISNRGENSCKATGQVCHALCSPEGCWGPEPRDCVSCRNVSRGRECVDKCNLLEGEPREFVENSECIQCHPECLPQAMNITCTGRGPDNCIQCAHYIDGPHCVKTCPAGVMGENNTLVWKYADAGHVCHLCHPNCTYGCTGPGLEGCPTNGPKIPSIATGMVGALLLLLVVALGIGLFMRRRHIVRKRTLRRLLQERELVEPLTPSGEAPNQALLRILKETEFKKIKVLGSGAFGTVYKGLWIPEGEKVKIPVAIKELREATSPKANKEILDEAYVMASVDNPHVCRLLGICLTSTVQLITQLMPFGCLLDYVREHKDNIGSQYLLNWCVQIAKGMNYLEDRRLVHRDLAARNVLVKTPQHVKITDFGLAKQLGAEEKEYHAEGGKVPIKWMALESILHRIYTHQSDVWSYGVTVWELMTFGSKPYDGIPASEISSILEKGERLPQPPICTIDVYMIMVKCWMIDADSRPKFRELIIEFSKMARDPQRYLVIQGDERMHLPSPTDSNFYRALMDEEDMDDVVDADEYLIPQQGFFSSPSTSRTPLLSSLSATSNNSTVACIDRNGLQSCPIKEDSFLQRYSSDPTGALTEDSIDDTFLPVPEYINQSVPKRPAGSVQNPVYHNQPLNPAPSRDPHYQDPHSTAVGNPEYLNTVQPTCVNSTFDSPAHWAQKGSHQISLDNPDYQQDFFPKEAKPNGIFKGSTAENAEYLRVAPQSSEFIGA
Chain of Tyrosine-protein kinase CSK (Homo sapiens) (P41240 2-450 limits assumed): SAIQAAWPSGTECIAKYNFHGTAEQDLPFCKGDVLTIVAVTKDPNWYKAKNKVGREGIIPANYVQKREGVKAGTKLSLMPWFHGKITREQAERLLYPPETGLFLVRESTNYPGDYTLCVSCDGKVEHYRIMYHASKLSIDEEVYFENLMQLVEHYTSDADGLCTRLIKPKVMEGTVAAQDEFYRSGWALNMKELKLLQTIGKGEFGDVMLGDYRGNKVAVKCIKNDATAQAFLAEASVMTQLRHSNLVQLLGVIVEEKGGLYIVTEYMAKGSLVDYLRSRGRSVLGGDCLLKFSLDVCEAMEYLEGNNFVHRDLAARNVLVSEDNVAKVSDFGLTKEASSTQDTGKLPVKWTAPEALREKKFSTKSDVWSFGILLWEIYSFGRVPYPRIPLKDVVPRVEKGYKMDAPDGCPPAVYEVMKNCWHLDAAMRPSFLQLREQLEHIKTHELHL

`O=C1Nc2ccc(C(=O)c3ccco3)cc2C1=Cc1cc(Cl)c(O)c(Cl)c1`: the inhibition in assay [1] was 7.85%; in assay [2], 2.1%; in assay [3] it was 6.8%; in [4] it was 1.89%; in assay [5], 5.16%; in assay [6], 4.06%. Besides, the inhibition in assay [7] was 13.7%; in [8], 3.88%; in [9], 19.6%; in assay [10], 1.42%.
Consider `c1cnn2ncc(-c3ccnc(Nc4ccc5c(c4)OCCO5)n3)c2c1`, for which the inhibition in assay [1] came to 14.9%; in assay [2], 2.85%; in [3] it was 2.07%; in assay [4] it was 1.88%; in assay [5], 4.28%; in assay [6] it was 3.09%. The inhibition in [7] worked out at 11%; in [8], 3.71%; in assay [9], 5.7%; in [10], 2.81%.
Regarding `Cn1cc(C=C2C(=O)Nc3cccnc32)c2ccccc21`, the results for the inhibition in assay [1], in assay [2] and in assay [3] were -0.79%, 0.93% and 4.03%, respectively.
As for `Nc1ncnc2occ(-c3ccc(NC(=O)Nc4cccc(C(F)(F)F)c4)cc3)c12`, the inhibition turned out to be 44.4% in [1]; 64% in assay [2]; 79.2% in [3]; 1.36% in assay [4]; 7.97% in [5]; 3.92% in assay [6]. Also, the inhibition worked out at 6.22% in assay [7], 2.76% in assay [8], 3.15% in [9] and 2.8% in assay [10].
Consider `CS(=O)(=O)CCNCc1nc(-c2ccc3ncnc(Nc4ccc(F)c(Cl)c4)c3c2)cs1`, for which the inhibition was determined as 5.64% in assay [1], 7.7% in [2] and 10.9% in assay [3].
`COc1cc2ncn(-c3cc(OCc4ccccc4Cl)c(C(N)=O)s3)c2cc1OC`: the inhibition in assay [1] was determined as 4.61%; in [2], 0.71%; in [3] it was 0.75%; in [4], 2.48%; in assay [5] it was 8.81%; in assay [6], 1.49%. In addition, the inhibition was 13.4% in [7], -0.11% in assay [8], 5.11% in assay [9] and -1.99% in assay [10].
With `CC(C)=Cc1cccc2c1/C(=N/Nc1ccc(S(N)(=O)=O)cc1)C(=O)N2`, the inhibition was determined as 1.41% in [1]; 0.85% in assay [2]; 7.39% in assay [3]; 2.03% in assay [4]; 5.14% in assay [5]; 1.48% in assay [6]. The inhibition in [7] worked out at 9.14%; in [8] it was 1.19%; in [9] it was 3.55%; in assay [10], 1.38%.
Consider `COc1cc2ncn(-c3cc(O[C@H](C)c4ccccc4Cl)c(C(N)=O)s3)c2cc1OC`, for which the inhibition in assay [1] came to 10.1%; in assay [2], 8.95%; in [3], 12%; in [4], 3.12%; in assay [5] it was 3.34%; in assay [6] it was 3.8%. Also, the inhibition in assay [7] amounted to 14.9%; in assay [8], 2.61%; in assay [9] it was 5.37%; in [10], 1.29%.
Regarding `COc1ccc(COc2ccc(Cc3cnc(N)nc3N)cc2OC)cc1`, the inhibition in assay [1] was -3.17%; in assay [2], 8.57%; in assay [3] it was 8.13%; in assay [4], -0.51%; in assay [5] it was 5.41%; in assay [6], 0.93%. For the same molecule, the inhibition in [7] was -1.26%; in assay [8], -1.47%; in assay [9], -1.95%.
In the case of `NC(=O)c1cccc(Nc2nccc(Nc3cccc4[nH]ncc34)n2)c1`, the inhibition in [1] worked out at 26.5%; in assay [2], 19.9%; in assay [3], 77.6%; in [4], 2.96%; in assay [5], 24.1%; in assay [6], 13.4%. For the same molecule, the inhibition in assay [7] is 70.1%; in [8], 3.36%; in [9], 27.8%; in [10], -1.89%.
With `CS(=O)(=O)CCN(CC#N)Cc1ccc(-c2ccc3ncnc(Nc4ccc(OCc5cccc(F)c5)c(Cl)c4)c3c2)o1`, the inhibition is 4.77% in [1]; 0.7% in assay [2]; 0.75% in assay [3]; 69.4% in assay [4]; 77.2% in [5]; 36.5% in [6]. Further, the inhibition in assay [7] came to 83.6%; in assay [8], 41.5%; in assay [9] it was 76.2%; in [10], 1.04%.
For `O=C1NC(=O)C(N2CCc3ccccc32)=C1c1ccc(Cl)cc1`, the inhibition in [1] is 0.75%; in assay [2], 3.2%; in [3] it was 8.8%; in [4] it was -0.66%; in assay [5], 3.22%; in assay [6] it was -1.38%. Further, the inhibition in assay [7] came to 5.23%; in assay [8], 4.7%; in assay [9] it was 2.74%; in assay [10], 2.82%.
`CCn1c(-c2nonc2N)nc2cncc(C(=O)N3CCNCC3)c21`: the inhibition is 4.45% in assay [1]; 1.63% in assay [2]; 1.68% in [3]; 1.08% in assay [4]; 2.62% in [5]; 3.95% in [6]. The inhibition worked out at 3.98% in [7], 3.22% in [8], 5.49% in assay [9] and 2.68% in assay [10].
For `NCc1ccc(-c2nc(-c3ccc(Cl)c(O)c3)c(-c3ccncc3)[nH]2)cc1`, the inhibition in [1] was determined as 7.83%; in [2], 0.6%; in assay [3], 9.1%; in [4], 4.77%; in [5], 21.8%; in assay [6], 1.78%. Further, the inhibition is 31.9% in assay [7], 1.15% in [8], 13.5% in assay [9] and -0.03% in assay [10].
In the case of `Nc1nc(-c2ccc3c(c2)C(=Cc2cc(Br)c(O)c(Br)c2)C(=O)N3)cs1`, the inhibition was -6.6% in assay [1]; 0.46% in [2]; 2.46% in assay [3]; 0.84% in assay [4]; 5.53% in [5]; -3.68% in assay [6]. Moreover, the inhibition in assay [7] is 8.58%; in assay [8], 0.03%; in [9], 1.67%; in [10] it was -1.77%.
Take `O=C1NC(=O)C(c2ccc(Cl)cc2)=C1Nc1ccc(Cl)c(C(=O)O)c1`: the inhibition in [1] was -4.62%; in [2] it was 0.03%; in assay [3] it was 2.46%; in [4], 1.07%; in assay [5], 6.73%; in assay [6], -2.2%. In addition, the inhibition in assay [7] was 6.41%; in [8] it was 0.32%; in [9], 1.03%; in assay [10], -0.88%.
On to `CS(=O)(=O)Nc1ccc(N/C=C2\C(=O)Nc3ccccc32)cc1`, for which the inhibition in [1] was -6.43%; in assay [2] it was 0.64%; in [3] it was 0.83%; in assay [4], 0.27%; in assay [5] it was 1.45%; in assay [6], -0.02%. Besides, the inhibition in assay [7] was -5.94%; in assay [8], 0.35%; in assay [9] it was -1.41%; in assay [10], -1.68%.
As for `CCCN1CCC(Oc2cc(Nc3nc(Nc4cccc(F)c4C(N)=O)c4cc[nH]c4n3)c(OC)cc2Cl)CC1`, the inhibition was determined as 0.71% in [1]; 5.18% in assay [2]; 9.57% in assay [3]; 1.11% in assay [4]; 2.64% in assay [5]; 1.86% in assay [6]. The inhibition is 1.31% in assay [7], 1.13% in assay [8], 0.75% in assay [9] and -0.41% in [10].
